Bioassay records from PubChem.
IMPase inh = cell-permeable inhibitors of inositol monophosphatase (IMPase); inhibition (IP1 accumulation), % at 46.1 µM; AID 901; CHO-M1 cells, IP1 accumulation, HTRF TR-FRET ratio; 120,000 tested, under 10 active; active = well fitted curve in the direction sought with a large enough effect in the signal ratio, not every such curve was filed as active; inconclusive = small, poorly fitted or top-dose-only effect, or a change in a side signal; inactive = no such curve, though single readings can be large or run the other way; the % refers to the signal ratio;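 also: cells stimulated with carbachol in lithium chloride buffer; plate controls were DMSO basal wells for no effect and reference inhibitor wells for full effect; higher means more IMPase inhibition seen as more IP1 and lower FRET ratio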
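Seeded CHO-M1 cells were dosed with compound at up to 46 uM, stimulated with carbachol for 30 min, then lysed in IP-One detection reagents. Higher IP1 lowers the TR-FRET signal.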
ALOX12 inhib = inhibitors of human 12-lipoxygenase (ALOX12) | P18054 | purified 12-hLO, xylenol orange hydroperoxide absorbance | Potency, µM (highest dose often 57.1 µM), for the others: at the top dose activity change, negative = inhibition, most hits filed as inhibitors | hit rate 0.12% among 150,000 | AID 1452; also: potency is read from the fitted curve at half-maximal effect; nearly all actives have a fitted effect of over 55% in size
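150 nM 12hLO, 25 mM Hepes pH 7.0 + 0.01% Triton X-100; cpd preinc 15 min RT; 40 uM arachidonic acid, 30 min RT; Fe-XO 30 min; A573/A405 ratio as read-out.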
ALOX15B inhib = blocks human 15-lipoxygenase 2 activity; O15296; purified 15hLO-2, xylenol orange hydroperoxide absorbance; Potency, µM (series often up to 57.1 µM), for the others: at the top dose activity change, negative = inhibition, most hits filed as inhibitors; hit rate 0.56% among 110,000; AID 881; also: potency is read from the fitted curve at half-maximal effect; nearly all actives have a fitted effect of over 60% in size
Target sequence (O15296 whole entry, looked up): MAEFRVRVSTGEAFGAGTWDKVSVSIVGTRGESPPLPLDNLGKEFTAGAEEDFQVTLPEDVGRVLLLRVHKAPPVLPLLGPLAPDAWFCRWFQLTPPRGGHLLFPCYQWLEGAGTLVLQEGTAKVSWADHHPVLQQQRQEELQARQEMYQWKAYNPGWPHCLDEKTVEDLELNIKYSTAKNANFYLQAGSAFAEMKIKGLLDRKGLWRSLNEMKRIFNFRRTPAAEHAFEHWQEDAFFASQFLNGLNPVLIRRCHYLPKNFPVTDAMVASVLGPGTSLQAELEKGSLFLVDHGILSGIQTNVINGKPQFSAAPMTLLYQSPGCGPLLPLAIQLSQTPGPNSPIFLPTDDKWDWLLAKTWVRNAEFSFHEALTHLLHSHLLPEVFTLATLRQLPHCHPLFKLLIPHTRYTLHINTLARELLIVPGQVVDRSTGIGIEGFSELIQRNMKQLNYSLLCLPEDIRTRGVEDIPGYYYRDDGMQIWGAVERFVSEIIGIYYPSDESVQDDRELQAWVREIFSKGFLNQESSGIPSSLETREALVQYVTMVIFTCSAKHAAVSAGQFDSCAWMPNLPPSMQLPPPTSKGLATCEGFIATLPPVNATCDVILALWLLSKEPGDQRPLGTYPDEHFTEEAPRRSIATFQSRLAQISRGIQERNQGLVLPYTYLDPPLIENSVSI
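Enzyme 50 nM, AA 45 uM, 25 mM Hepes pH 7.5 + 0.01% Triton X-100; cpd preinc 15 min RT, rxn 90 min RT; stop/detect with 200 uM XO + 300 uM Fe(II) in 50 mM H2SO4, 30 min; A573/A405.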
PNC assembly inh = inhibitors of perinucleolar compartment assembly; hit rate 3.1% among 140,000; activity change (PNC), negative = inhibition, % at 10 µM; PC3M PTB-GFP, PNC prevalence imaging, 16 h; active compounds read low;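 active = readout at or below -70, meaning at least 70% loss of cells showing the perinucleolar compartment, a nuclear body marking cancer cells; inconclusive = readout between -30 and a set limit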;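 also: plate controls were DMSO wells for no effect and camptothecin positive control wells for full effect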
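PC3M cells stably expressing PTB-GFP, 750–1000 cells/well, treated 16 h at 37 °C with compound (23 nl of library stock), in duplicate. After paraformaldehyde fixation and Hoechst stain, imaged at 20x; PNC prevalence scored by image analysis.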
Starred values were filed as active, the others as inactive; [ ] = another dose, or the depositor's remark. Rows were chosen to be rich in hits. Some 3% of all compounds tested hit in one or more screens of this group. Unless noted, calls follow the shape of the dose curve; as a rule, active = well fitted curve in the direction sought with a large enough effect; inconclusive = small, poorly fitted or top-dose-only effect, or another doubt; inactive = no such curve, though single readings can be large; an effect the other way counts as inactive or inconclusive. Unless noted, % is scaled to controls: 0 for no effect and ±100 for the full control effect.

Screening CCCCCC(=O)Nc1cc2[nH]c(=O)cc(COC)c2cc1C returned IMPase inh 5, ALOX12 inhib 6% and PNC assembly inh inconclusive.
CCCOc1cccc(C2c3c(oc4ccccc4c3=O)C(=O)N2c2nncs2)c1 (configuration not stated) was read as IMPase inh -6.
`COc1cccc2c1[C@@H]1CN(CCCCn3c(=O)[nH]c4c(sc5ncc(-c6ccccc6)nc54)c3=O)C[C@H]1CO2` gave IMPase inh 6, ALOX12 inhib 9% and ALOX15B inhib 45%.
Screening Cc1noc(C)c1-c1cc(N(C)C)ncn1 returned ALOX12 inhib 1% and ALOX15B inhib -8%.
CN(C)c1ccc(-c2noc(C3CCN(S(=O)(=O)c4cccc(Cl)c4)CC3)n2)cc1 was read as IMPase inh 12, ALOX12 inhib -1%, ALOX15B inhib 4% and PNC assembly inh 32.
`N#C/C(=C/c1ccc(OCc2ccccc2)cc1)C(=O)NC1CCCCC1` gave IMPase inh 9[1.84 µM], ALOX12 inhib 0%, ALOX15B inhib 5%[11.4 µM] and PNC assembly inh inconclusive.
For CCOc1ccc2nc(NC(=O)c3cccnc3)sc2c1 the results were ALOX12 inhib 4% and PNC assembly inh -108*.
COc1ccc(Cl)cc1NC(=O)Cc1c(F)cccc1Cl was read as ALOX12 inhib -1% and PNC assembly inh 57.
For O=C1CCN(S(=O)(=O)c2ccccc2)C2CCCCC12 (configuration not stated) the results were IMPase inh 5, ALOX12 inhib 0%, ALOX15B inhib 1% and PNC assembly inh -86*.
Cc1cccc(N(CC(=O)Nc2ccc(CC#N)cc2)S(C)(=O)=O)c1 was read as IMPase inh 13, ALOX12 inhib 1%, ALOX15B inhib -2% and PNC assembly inh -84*.
O=C(NCc1ccco1)c1cccc(S(=O)(=O)N2CCOCC2)c1 was read as IMPase inh 7, ALOX12 inhib 0%, ALOX15B inhib -1% and PNC assembly inh inconclusive.
`N/C(CN1CCCC1=O)=N\OC(=O)c1ccccc1Cl` gave IMPase inh 5, ALOX12 inhib 2%, ALOX15B inhib -1% and PNC assembly inh -87*.
Screening CCn1ccc(C(=O)NC2=C(C#N)CCC2)n1 returned IMPase inh 5, ALOX12 inhib 4%, ALOX15B inhib 2% and PNC assembly inh -8.
Screening O=C(COc1cccc(Br)c1)NN=C1c2ccccc2-c2ccccc21 returned IMPase inh 4, ALOX12 inhib -1% and PNC assembly inh -119*.
Screening Cc1cc(C2=NNC(=NC3CC3)SC2)c(C)n1Cc1ccco1 returned IMPase inh -3, ALOX12 inhib -2% and PNC assembly inh -27.
CCN(CC)c1ccc2cc(-c3nnc(-c4ccncc4)o3)c(=O)oc2c1 was read as IMPase inh 4, ALOX12 inhib 5%, ALOX15B inhib 9%[2.29 µM] and PNC assembly inh -119*.
`COc1ccc(Oc2ncc3nc(-c4ccccc4)c(=O)n(C4CC4)c3n2)cc1` gave ALOX12 inhib 2% and ALOX15B inhib -10%.
`CC(NC(=S)N1CCOCC1)c1ccccc1` (configuration not stated) gave ALOX12 inhib -1% and PNC assembly inh -121*.
Cc1ccn2cc(CSc3ccccc3)nc2c1 was read as IMPase inh 5, ALOX12 inhib 1%, ALOX15B inhib 25% and PNC assembly inh -112*.
For CCOC(=O)N1CCN(c2ncnc3c2[nH]c2ccc(F)cc23)CC1 the results were IMPase inh 6, ALOX12 inhib -7%, ALOX15B inhib 2% and PNC assembly inh -6.
`CC(=O)NCCNc1ncnc2ccc(-c3ccccc3C)cc12` gave ALOX15B inhib 16%.
For COc1ccc(C2CC(=O)C3=C(C2)Nc2ncnn2C3c2ccccc2)cc1 (configuration not stated) the results were IMPase inh -2, ALOX12 inhib -5%, ALOX15B inhib 7% and PNC assembly inh -107*.
COc1ccc(C(=O)/C=C/N(C)C)cc1 was read as IMPase inh -1, ALOX12 inhib -24%, ALOX15B inhib 1% and PNC assembly inh -80*.
For O=C(CNC(=O)c1cccc(F)c1)N/N=C/c1cc(Br)ccc1OC(=O)/C=C/c1ccco1 the results were ALOX12 inhib 5% and PNC assembly inh -81*.
COc1ccc(C(=O)N2CCC[C@@]3(CCN(C(=O)Nc4ccccc4)C3)C2)cc1 was read as ALOX12 inhib 0% and ALOX15B inhib 3%.
NC(=S)NNc1cc(Cl)cc(Cl)c1 was read as IMPase inh 8, ALOX12 inhib inconclusive, ALOX15B inhib 2.5µM* and PNC assembly inh -9.
COCc1cc(C)nc2sc(C(=O)Nc3cc(C)ccc3F)c(N)c12 was read as IMPase inh -9.
`Fc1ccccc1CSc1ncn[nH]1` gave IMPase inh -13, ALOX12 inhib 1% and PNC assembly inh -100*.
`Cc1ccc(O)c(NC(=O)CCCC(=O)O)c1` gave IMPase inh 3, ALOX12 inhib -3%, ALOX15B inhib 2% and PNC assembly inh -101*.
CN1CC2([N+](=O)[O-])CC=C(OCCO)C([N+](=O)[O-])(C1)C2 (configuration not stated) was read as ALOX12 inhib 0% and PNC assembly inh -115*.
`O=C(CCCO)N/N=C/c1ccccc1[N+](=O)[O-]` gave ALOX12 inhib -2% and PNC assembly inh -9.
For O=C(Cn1cnc2c(nnn2Cc2ccccc2F)c1=O)N1CCN(c2ccccc2)CC1 the results were IMPase inh 7, ALOX12 inhib 8% and PNC assembly inh -83*.
Screening C=CCOc1c(Br)cc(/C=N/O)cc1OCC returned ALOX12 inhib -4% and PNC assembly inh -109*.
`CC(=O)NCCC(=O)Nc1sc2c(c1-c1nc3ccccc3[nH]1)CCCC2` gave IMPase inh 7, ALOX12 inhib 1%, ALOX15B inhib 15% and PNC assembly inh -80*.
CCOC(=O)c1cn(-c2nc(-c3ccc(Cl)cc3)cs2)c2c(F)c(N3CC(C)OC(C)C3)c(F)cc2c1=O (configuration not stated) was read as IMPase inh -4, ALOX12 inhib -2%, ALOX15B inhib -13% and PNC assembly inh 67.
`CC1(C)C(=O)C2(CCCCC2)C(=O)OC1c1cccn1-c1ccc([N+](=O)[O-])cc1` (configuration not stated) gave IMPase inh 4, ALOX12 inhib -5% and PNC assembly inh -87*.
For O=C(NCc1ccco1)c1ccc(=O)oc1 the results were IMPase inh -12, ALOX12 inhib 2%, ALOX15B inhib 2% and PNC assembly inh -83*.
For NS(=O)(=O)c1ccc(NC(=O)N2c3ccccc3Sc3ccccc32)cc1 the results were IMPase inh 2, ALOX12 inhib 16µM*, ALOX15B inhib inconclusive and PNC assembly inh 18.
